In all, about 330,000 compounds went through this assay and about 10,000 (3%) were called active. Shown is part of a subset that was picked to be rich in actives. Unmarked numbers belong to inactive results.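 How the source made its calls: active means inhibition of at least 50% at 8 µM in the primary screen; inactive means the rest.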

In this assay the target is Protein Mdm4 (Homo sapiens) + E3 ubiquitin-protein ligase Mdm2 (Homo sapiens) (UniProt O15151+Q00987). Briefly: inhibitors of human Mdm2-MdmX association, primary screen, cell-based, luminescence, split luciferase, SaOS-2, uHTS (AID 485346). The note with it: SaOS-2 split-luciferase Mdm2/MdmX complementation, at 8 µM, hits give high values.
Protein Mdm4 (Homo sapiens) + E3 ubiquitin-protein ligase Mdm2 (Homo sapiens), sequence (O15151 whole entry, looked up): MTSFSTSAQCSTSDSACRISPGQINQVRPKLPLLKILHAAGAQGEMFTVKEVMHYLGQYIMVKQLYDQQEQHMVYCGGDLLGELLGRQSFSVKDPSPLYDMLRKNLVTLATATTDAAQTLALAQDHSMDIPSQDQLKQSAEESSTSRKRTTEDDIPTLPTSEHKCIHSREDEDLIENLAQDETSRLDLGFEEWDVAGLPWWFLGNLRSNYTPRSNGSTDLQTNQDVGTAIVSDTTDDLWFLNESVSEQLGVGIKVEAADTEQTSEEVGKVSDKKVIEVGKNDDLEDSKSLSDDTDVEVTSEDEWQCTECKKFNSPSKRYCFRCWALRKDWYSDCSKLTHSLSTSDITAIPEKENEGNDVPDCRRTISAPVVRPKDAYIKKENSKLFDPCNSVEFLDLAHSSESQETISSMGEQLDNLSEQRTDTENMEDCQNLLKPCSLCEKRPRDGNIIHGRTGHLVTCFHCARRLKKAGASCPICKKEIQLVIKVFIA
Protein Mdm4 (Homo sapiens) + E3 ubiquitin-protein ligase Mdm2 (Homo sapiens), sequence (Q00987 whole entry, looked up): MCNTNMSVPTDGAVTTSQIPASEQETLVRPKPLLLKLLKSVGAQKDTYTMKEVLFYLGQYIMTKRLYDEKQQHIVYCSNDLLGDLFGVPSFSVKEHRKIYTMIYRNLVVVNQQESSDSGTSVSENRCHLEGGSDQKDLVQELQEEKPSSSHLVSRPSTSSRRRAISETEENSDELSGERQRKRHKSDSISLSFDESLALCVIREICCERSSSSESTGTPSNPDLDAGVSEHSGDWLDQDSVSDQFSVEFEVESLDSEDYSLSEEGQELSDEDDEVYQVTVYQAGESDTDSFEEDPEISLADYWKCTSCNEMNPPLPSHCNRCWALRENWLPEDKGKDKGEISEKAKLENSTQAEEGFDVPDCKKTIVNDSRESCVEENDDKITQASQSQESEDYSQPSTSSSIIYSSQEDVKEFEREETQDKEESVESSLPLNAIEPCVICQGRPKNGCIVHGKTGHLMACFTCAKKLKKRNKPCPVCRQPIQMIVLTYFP
Usually inhibition stands for the drop in the measured response relative to a control, in per cent. Turning to `CC(=O)c1ccccc1NC(=O)CC1(CC(=O)O)CCCCC1`, the inhibition was 10.9%.

On to `O=C(/C=C/Sc1ncn[nH]1)c1ccc(Cl)cc1`, for which the inhibition was 97.6% (active).

As to `CCCn1c(C)cc(-c2csc(NC(=O)CCc3nc4ccccc4c(=O)[nH]3)n2)c1C`, the inhibition is 13.7%.

On to `O=C(CN1C(=O)C2C3CCC(C3)C2C1=O)Oc1ccc2ccccc2c1` (centres undefined), for which the inhibition was 12%.

Turning to `CC(=O)Nc1ccc(NS(=O)(=O)c2ccc3c(c2)NC(=O)CC(=O)N3)cc1`, the inhibition is 9.58%.

As for `Cc1cccc(NS(=O)(=O)c2cccc(C(=O)NNC(=O)c3ccccc3O)c2)c1`, the inhibition is 46%.

Consider `CC(Nc1nc(N2CCOCC2)nc2ccccc12)c1ccccc1` (centres undefined), for which the inhibition was -0.119%.

Take `COc1cc2c(cc1NC(=O)COC(=O)/C=C/c1ccccc1)oc1ccccc12`: the inhibition is 51.9% (active).

As to `COCCCNC(=S)NCCNc1nc2cc(C)c(C)cc2cc1C#N`, the inhibition is -28.9%.

Regarding `CC(=O)C1=C(C)NC2=C(C(=O)CC(C)(C)C2)C1C` (centres undefined), the inhibition is 14.7%.

In the case of `C=CCC[C@H](Cc1ccc(F)cc1)C(=O)OC[C@@H](Cc1c[nH]c2ccccc12)NC(=O)[C@H](CC=C)CC(=O)N[C@H](CO)Cc1ccccc1`, the inhibition was 38.1%.

Regarding `O=C(CCN1C(=O)c2ccccc2C1=O)NNC(=O)c1ccc(Cl)cc1Cl`, the inhibition was -2.94%.

Take `CCN(CC(=O)Nc1ccccc1C(=O)NC1CC1)Cc1cccs1`: the inhibition was 30.2%.

`C=CCn1c(-c2ccccc2OCC)n[nH]c1=S`: the inhibition was 18.7%.

For `CSc1nnc(NC(=O)c2nc(S(=O)(=O)Cc3ccc(C)cc3)ncc2Cl)s1`, the inhibition was 98.2% (active).

Turning to `COc1ccc(/C=C/C(=O)c2ccc(NS(=O)(=O)c3ccc(C)cc3)cc2)cc1O`, the inhibition was 65.1% (active).

As for `OCC[C@H]1C[C@H](O)[C@@H](O)[C@]2(CCCCO2)O1`, the inhibition was -0.668%.

With `Cc1[nH]n(-c2ccccc2)c(=O)c1/C=N/NC(=O)c1ccoc1C`, the inhibition was 37.2%.

Regarding `NS(=O)(=O)c1cccc(NC(=O)COC(=O)c2cc([N+](=O)[O-])ccc2N2CCCC2)c1`, the inhibition is 17.6%.

Turning to `O=C(NC(=S)Nc1ccccc1C(=O)O)c1ccc(-c2ccc(Br)cc2)o1`, the inhibition was 44.1%.

For `CC(C)Cc1nc(Nc2ccc(S(=O)(=O)N3CCCC3)cc2)c2nnn(Cc3ccccc3)c2n1`, the inhibition is 68.6% (active).

On to `Cc1cccc(NC(=O)NC(=S)NC(=O)c2ccccc2)c1`, for which the inhibition is -38.5%.

`CCn1cc(CN2CCC(C(=O)Nc3cccc(-c4cccc(Cl)c4)c3)CC2)c(C)n1`: the inhibition is 86.6% (active).

On to `CC(Sc1nnc(-c2ccccc2F)n1C1CC1)C(N)=O` (centres undefined), for which the inhibition is 2.33%.

For the molecule `Cc1sc2nc(CC(N)=O)[nH]c(=O)c2c1-c1ccccc1`, the inhibition is -7.25%.

As for `COC(=O)C1=C(N)Oc2cc(C)[nH]c(=O)c2C1c1ccc(Cl)cc1` (centres undefined), the inhibition is -16.2%.

For `C=CC[C@@H](CC(=O)N[C@H](CO)Cc1ccccc1)C(=O)N[C@@H](COC(=O)[C@@H](CC=C)Cc1ccc(F)cc1)Cc1c[nH]c2ccccc12`, the inhibition was 16.4%.

In the case of `COC(=O)c1ccc(C2CC(=O)Nc3cc(OC)c(OC)cc32)cc1` (centres undefined), the inhibition was 7.38%.

In the case of `C[C@@H](C(=O)N1CCNCC1)n1cc(CCC(=O)O)nn1`, the inhibition was 3.92%.

As to `COc1ccc(CNC(=O)c2ccc3oc(C(C)C)nc3c2)cc1`, the inhibition was -34.8%.

Consider `O=C(NCCCn1ccnc1)C(=O)NCC1OCCN1S(=O)(=O)c1cc(F)ccc1F` (centres undefined), for which the inhibition is -11.2%.

Consider `O=C(O)CN(Cc1ccco1)S(=O)(=O)c1ccc(F)cc1`, for which the inhibition is -22%.

For the molecule `COc1ccc(Nc2oc(-c3ccccc3Cl)nc2C#N)cc1`, the inhibition is 59.3% (active).

In the case of `O=C(CCN1C(=O)/C(=C/c2cccs2)SC1=S)NNC(=O)c1cccc(O)c1`, the inhibition was -31.2%.

With `Cc1cc(O)cc(O)c1C(=O)Cc1cnn(-c2ccccc2)c1`, the inhibition was -9.6%.

Take `COc1ccc(-c2cc(=O)oc3cc(OC(C)C(=O)NCC4CCC(C(=O)O)CC4)ccc23)cc1` (centres undefined): the inhibition is -48.8%.

For `CC(C)(C)OC(=O)C[C@@H]1C/C=C\C[C@@H](CC(=O)N[C@H](CO)Cc2ccccc2)C(=O)NC[C@@H](c2ccccc2)OC1=O`, the inhibition is 13.2%.

Take `O=C1CN(C(=O)c2ccccc2F)C(c2ccc(F)cc2)c2cc(F)ccc2N1` (centres undefined): the inhibition is -22.4%.

Take `C=CCn1c(C)cc(C2=NNC(=NCC)SC2)c1C`: the inhibition is 97.3% (active).

`O=S(=O)(c1ccccc1)N1CCC(c2ccccc2)CC1`: the inhibition is -19.7%.

Take `Cc1nc2nc(C)c(CCC(=O)N3CCN(c4ccccc4)CC3)c(C)n2n1`: the inhibition was 7.55%.

`Cc1ccc(S(=O)(=O)N2[C@@H](c3ccc(Br)cc3)C(C(=O)O)=C[C@H]2CC2CCCC2)cc1`: the inhibition was 30.4%.

As for `CCN1C(=NCc2ccc(OC)cc2)N[C@@H](CCc2ccccc2)[C@H](C(=O)NCc2ccc(OC)cc2)[C@H]1C`, the inhibition is 14.2%.

In the case of `N#Cc1ncc(C(F)(F)F)cc1Oc1cccnc1`, the inhibition is -4.54%.

For `O=C(Cc1ccc(-c2ccccc2)cc1)NC(c1ccccc1)c1ccccc1`, the inhibition is 6.83%.

For `O=C(OCc1cc(=O)n2ccsc2n1)C1(c2ccc(Cl)cc2)CC1`, the inhibition is -13.2%.

In the case of `COc1ccc2[nH]c(=O)c(CN(Cc3cccnc3)S(=O)(=O)c3ccccc3F)cc2c1`, the inhibition was 63.9% (active).

As to `COC(=O)c1ccccc1NC(=O)C1(S(=O)(=O)c2ccc(Cl)cc2)CC1`, the inhibition is -0.27%.

Consider `Cc1cccc2sc(N(CCCN(C)C)C(=O)CCS(=O)(=O)c3ccccc3)nc12`, for which the inhibition was 98.7% (active).

For the molecule `CCOC(=O)C(C)N(c1ccccc1Cl)S(C)(=O)=O` (centres undefined), the inhibition is 19%.

As to `O=C(CN1CCC(NC(=O)C2CC2)CC1)Nc1ccccc1[N+](=O)[O-]`, the inhibition was 15.4%.

For `CCC(C)c1ccc(NC(=S)N2CCCC2)cc1` (centres undefined), the inhibition was 17.9%.

`C[C@H](CO)N1C[C@H](C)[C@@H](CN(C)S(=O)(=O)c2ccc(F)cc2)Oc2ccc(NC(=O)CCC(F)(F)F)cc2C1=O`: the inhibition is -5.06%.

On to `Cc1ccc(S(=O)(=O)NCC(=O)N(CC(=O)NC2CCCCC2)Cc2ccco2)cc1`, for which the inhibition is -4.29%.

As to `COc1ccc(CCN(C)C(=O)C23CC4CC(CC(Cl)(C4)C2)C3)cc1OC`, the inhibition was 27.9%.

For the molecule `Cc1cc(C)nc(SCC(=O)N(C)C)n1`, the inhibition is -9.55%.

For `CC(=O)c1c(OCC(=O)N(C)C2CCCCC2)ccc2c(C)cc(=O)oc12`, the inhibition is 4.3%.

With `Cc1cccc2cc(CN(Cc3nnnn3Cc3ccccc3)C3CCCC3)c(=O)[nH]c12`, the inhibition is 13.2%.

Take `COc1cc2ccccc2cc1C(=O)N(CCN(C)C)c1nc2c(F)cccc2s1`: the inhibition is 19.4%.

Consider `COc1ccc(C(=O)CSc2nnc(NC(=O)C3CC(=O)N(c4cccc(OC)c4)C3)s2)cc1` (centres undefined), for which the inhibition is -12.2%.

On to `c1ccc(-c2cc(-c3ccccc3)[nH]n2)cc1`, for which the inhibition was -145%.

In the case of `COc1ccc(-c2c(NC(=O)c3ccco3)oc3ccc(Cl)cc3c2=O)cc1`, the inhibition is -18.1%.

Regarding `COc1ccc(-c2cc(C(=O)NCCCN3CCCC3=O)c3ccccc3n2)cc1OC`, the inhibition was 8.93%.

Regarding `CCOc1ccccc1C(=O)NC1CC2CCCC(C1)N2Cc1ccccc1` (centres undefined), the inhibition was -3.94%.

With `COc1ccc(NC(=O)c2cc(-c3cc(OC)c(OC)c(OC)c3)nc3ccccc23)c(OC)c1`, the inhibition was 61.6% (active).

In the case of `COc1ccc2sc(-c3ccc(S(C)(=O)=O)cc3)c(C#Cc3cncn3C)c2c1`, the inhibition was 69.9% (active).

Take `Cc1sc(NC(=O)C2=COCCO2)c(C#N)c1C`: the inhibition was -49.9%.

On to `O=C(CN1CCN(C2CCS(=O)(=O)C2)CC1)N1N=C(c2ccc(Cl)cc2)CC1c1ccco1` (centres undefined), for which the inhibition was 26.2%.

With `CSc1nc(N(C)NC(=O)c2cccc(C)c2)c2ccccc2n1`, the inhibition is 63% (active).

With `C/C(=N\Nc1nc(Nc2ccccc2)nc(N2CCOCC2)n1)c1cccs1`, the inhibition was 46.5%.

Regarding `COCc1cc(C)n(CC(=O)NCC2CCCO2)c(=O)c1C#N` (centres undefined), the inhibition was -12.8%.

In the case of `O=C(Nc1ccc2c(c1)OCCO2)C1CCCC1`, the inhibition was 55% (active).

Consider `O=C(CCCN1C(=O)/C(=C\c2ccccc2)SC1=S)Nc1ccccc1O`, for which the inhibition was 79.6% (active).

With `COc1ccc(C(C(=O)NC2CCCCC2)N(C(=O)c2snc(C(N)=O)c2N)c2ccccc2OC)cc1` (centres undefined), the inhibition is 23.2%.

In the case of `O=C(Nc1ccc(OC(F)(F)F)cc1)c1ccc2c(c1)no[n+]2[O-]`, the inhibition is 19%.

With `Fc1ccccc1-c1cc2cc3c(cc2cn1)OCO3`, the inhibition is -231%.

`O=C(CNS(=O)(=O)c1ccc2c(c1)OCCCO2)N1CCN(c2ccc(F)cc2)CC1`: the inhibition was 7.54%.

As for `COC(=O)CCCCCN1C(=O)NC(c2ccc(-c3ccccc3)cc2)C(C(=O)OCc2ccccc2)=C1C` (centres undefined), the inhibition was 22.2%.

In the case of `Cc1cccnc1NC(=O)c1cccc(S(=O)(=O)N2CCN(c3ccc(F)cc3)CC2)c1`, the inhibition is 28.4%.

Regarding `C/C(=N\NC(=O)c1ccccc1F)c1ccccn1`, the inhibition is 64.2% (active).

For the molecule `Cc1cn(C2OC[C@@H](O)[C@@H]2CO)c(=O)[nH]c1=O` (some centres undefined), the inhibition was -25.3%.

Take `O=S(=O)(NCC1CN(S(=O)(=O)c2ccc3c(c2)OCCO3)C1)c1c(F)cccc1F`: the inhibition was -1.76%.

On to `O=C(CC1C(=O)NCCN1CC(c1ccccc1)c1ccccc1)NCC1CCOCC1` (centres undefined), for which the inhibition was 15.7%.

As to `COc1ccc(C/C(N)=N/OC(=O)c2ccco2)cc1OC`, the inhibition was 6.65%.

For `Cc1c(C(=O)N/N=C/c2ccccc2)[nH]c2c([N+](=O)[O-])cccc12`, the inhibition was 60% (active).

For the molecule `Cc1ccc(S(=O)(=O)N2CCCCC2)cc1NC(=O)CCNC(=O)c1ccccc1`, the inhibition is -6.37%.

Turning to `Oc1ccc(Br)cc1/C=N/Nc1ccccn1`, the inhibition is 84.7% (active).

For `CNC1(c2nnnn2-c2c(C)cccc2C)CCOC(C)(C)C1` (centres undefined), the inhibition is 1.22%.

Take `O=C(Nc1nnc(-c2ccco2)o1)c1ccc(S(=O)(=O)N2CCOCC2)cc1`: the inhibition is -9.19%.
